In PubChem BioAssay AID1159580 (chemical genetic matrix, 2015):
Several values for one entry are separate records, joined by “and”; a condition that tells them apart may be missing. Equal values may be shown once. About 2,000 (36%) of roughly 5,500 compounds were called active. Not shown: some 18% with an inconclusive outcome. Cut-off read from the data, not from the text of the source: active = normalized growth mostly below about 0.91 (no sharp cut-off); inconclusive = no clear call, values can overlap the other calls; inactive = mostly above about 0.92. The list shows a part of the results.

Experiment: chemical genetic growth profiling, strain panel (AID 1159580);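 note: tested at 20 µM; growth read once vehicle control cultures reached saturation at 30 °C; 1 = growth at the plate median or of vehicle wells; lower values mean less growth of the strain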
Conditions: S. cerevisiae deletion strains, growth OD

Measured: normalized growth

O=C(O)c1nc2cc(Cl)c(Cl)cc2[nH]c1=O
inactive: locus YAL013W, strain DEP1, hits give low values 1.02 | locus YAL021C, strain ccr4, hits give low values 0.995 | locus YAL026C, strain drs2, hits give low values 1.03 | locus YAL030W, strain snc1, hits give low values 1.01 | locus YBL061C, strain skt5, hits give low values 1.01 | locus YBR009C, strain hhf1, hits give low values 1.04 | locus YBR021W, strain FUR4, hits give low values 1.02 | locus YBR023C, strain chs3, hits give low values 1.03 | locus YBR171W, strain sec66, hits give low values 1.04 | locus YBR229C, strain ROT2, hits give low values 1.01 | locus YBR231C, strain swc5, hits give low values 1.02 | locus YBR279W, strain paf1, hits give low values 1.01 | locus YCL011C, strain gbp2, hits give low values 1.02 | locus YCL016C, strain dcc1, hits give low values 1.01 | locus YCL029C, strain bik1, hits give low values 0.99 | locus YCL061C, strain MRC1, hits give low values 1.03 | locus YCL069W, strain vba3, hits give low values 1.01 | locus YCR088W, strain abp1, hits give low values 1.01 | locus YDL005C, strain med2, hits give low values 1.02 | locus YDL035C, strain GPR1, hits give low values 1.01 | locus YDL040C, strain nat1, hits give low values 0.995 | locus YDL074C, strain BRE1, hits give low values 1.03 | locus YDL101C, strain DUN1, hits give low values 1.02 | locus YDL134C, strain PPH21, hits give low values 1 | locus YDL185W, strain tfp1, hits give low values 0.956 | locus YDL192W, strain arf1, hits give low values 0.993 | locus YDR001C, strain nth1, hits give low values 1.01 | locus YDR069C, strain doa4, hits give low values 1.04 | locus YDR101C, strain arx1, hits give low values 1.01 | locus YDR137W, strain rgp1, hits give low values 0.974 | locus YDR150W, strain NUM1, hits give low values 0.978 | locus YDR159W, strain sac3, hits give low values 1.01 | locus YDR162C, strain NBP2, hits give low values 1.03 | locus YDR195W, strain ref2 1.04 | locus YDR297W, strain sur2, hits give low values 1.01 | locus YDR318W, strain mcm21, hits give low values 0.994 | locus YDR334W, strain swr1, hits give low values 1.02 | locus YDR335W, strain msn5, hits give low values 1.02 | locus YDR388W, hits give low values 1.01 | locus YDR392W, strain spt3, hits give low values 0.968 | locus YDR502C, strain sam2, hits give low values 1.01 | locus YEL003W, strain gim4, hits give low values 1.03 | locus YEL037C, strain rad23, hits give low values 1.02 | locus YEL061C, strain CIN8 (second series), hits give low values 1.02 | locus YEL061C, strain CIN8, hits give low values 0.998 | locus YER015W, strain faa2, hits give low values 1.01 | locus YER016W, strain bim1, hits give low values 1.01 | locus YER110C, hits give low values 0.992 | locus YER111C, strain swi4, hits give low values 1.03 | locus YER155C, strain BEM2 (second series), hits give low values 1.03 | locus YER155C, strain BEM2, hits give low values 0.996 | locus YER167W, strain BCK2, hits give low values 1 | locus YFR010W, strain ubp6, hits give low values 1.03 | locus YGL078C, strain dbp3, hits give low values 0.992 | locus YGL086W, strain mad1, hits give low values 0.979 | locus YGL167C, strain pmr1, hits give low values 1.01 | locus YGL173C, strain kem1, hits give low values 1.02 | locus YGL227W, strain vid30, hits give low values 1.02 | locus YGL240W, strain doc1, hits give low values 1.03 | locus YGL248W, strain PDE1, hits give low values 1.01 | locus YGL253W, strain hxk2, hits give low values 1.03 | locus YGR078C, strain PAC10, hits give low values 1.03 | locus YGR135W, strain pre9, hits give low values 1.02 | locus YGR229C, strain SMI1, hits give low values 1.07 | locus YGR252W, strain gcn5, hits give low values 1 | locus YHR013C, strain ard1, hits give low values 0.994 | locus YHR027C, strain rpn1, hits give low values 1.02 | locus YHR030C, strain SLT2, hits give low values 0.995 and 0.994 | locus YHR079C, strain IRE1 (second series), hits give low values 0.997 | locus YHR079C, strain IRE1, hits give low values 0.999 | locus YHR094C, strain hxt1, hits give low values 0.983 | locus YHR129C, strain ARP1, hits give low values 1.01 | locus YHR142W, strain chs7, hits give low values 0.984 | locus YHR200W, strain rpn10, hits give low values 0.99 | locus YIL066C, strain RNR3, hits give low values 1 | locus YIL073C, strain SPO22, hits give low values 0.946 | locus YIR030C, strain dcg1, hits give low values 0.992 | locus YJL092W, strain hpr5, hits give low values 1.02 | locus YJL095W, strain BCK1 (second series), hits give low values 1 | locus YJL095W, strain BCK1, hits give low values 1.05 and 0.986 | locus YJL115W, strain asf1, hits give low values 1.02 | locus YJL129C, strain trk1, hits give low values 1.01 | locus YJL134W, strain LCB3, hits give low values 0.994 | locus YJL154C, strain vps35, hits give low values 1 | locus YJL164C, strain tpk1, hits give low values 0.999 | locus YJL166W, strain qcr8, hits give low values 1.02 | locus YJL168C, strain set2, hits give low values 1.01 | locus YJL187C, strain SWE1 (second series), hits give low values 1.01 | locus YJL187C, strain SWE1, hits give low values 1.02 | locus YJR043C, strain POL32, hits give low values 1.02 | locus YJR066W, strain TOR1, hits give low values 0.985
